Common to all, as to experiment: HT-SELEX; high values mean tight binding
Conditions in all cases: protein: recombinant; vector His6-GST; dsDNA, one strand shown

For one experiment, the target named is T1, SALL4 ZFC4 WT (HT-SELEX) (Mus musculus, UniProt Q8BX22 870-940).
T1 sequence: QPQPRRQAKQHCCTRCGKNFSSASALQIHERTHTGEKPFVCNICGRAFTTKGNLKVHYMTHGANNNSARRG
An outline of the steps: (§1)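 Purified recombinant mouse SALL4 zinc finger cluster 4 (residues 870–940, 1 µg) was incubated with library DNA (1.5 µg first cycle, 200 ng later) in 100 µl of 10 mM Tris–HCl pH 7.5, 50 mM NaCl, poly(dI-dC) and DTT for 10 min at room temperature, with Ni2+ bead capture and reselection for up to 6 cycles in triplicate. MiSeq reads were scanned for 6-mers. Binding signal is each canonical k-mer's read fraction as fold change relative to the initial random library.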

In experiment [1] the target is T2, SALL4 ZFC4 R900W (HT-SELEX) (Mus musculus, UniProt Q8BX22 870-940, R900W).
T2 sequence: T1 sequence with R31W
An outline of the steps: as §1

Experiment [2] deals with T3, SALL4 ZFC4 G921D (HT-SELEX) (Mus musculus, UniProt Q8BX22 870-940, G921D).
T3 sequence: T1 sequence with G52D
An outline of the steps: as §1

Where a chain is given by its changes, count along the chain named.

This is an account of results in PMC9838217, “Structure of SALL4 zinc finger domain reveals link between AT-rich DNA binding and Okihiro syndrome”.

Consider ACATTA, for which the binding signal is 2.1 ± 0.0777 fold-change vs cycle 0 in the experiment with SALL4 ZFC4 WT (HT-SELEX), 2.03 ± 0.0851 fold-change vs cycle 0 in experiment [1] and 1.81 ± 0.142 fold-change vs cycle 0 in experiment [2].

In the case of TCTCCA, the binding signal with SALL4 ZFC4 WT (HT-SELEX) worked out at 0.872 ± 0.044 fold-change vs cycle 0; in experiment [1] it was 0.992 ± 0.0225 fold-change vs cycle 0; in experiment [2], 0.99 ± 0.0254 fold-change vs cycle 0.

As to AGAGGG, the figures for the binding signal (with SALL4 ZFC4 WT (HT-SELEX); in experiment [1]; in experiment [2]) were 0.489 ± 0.0115 fold-change vs cycle 0, 0.556 ± 0.0501 fold-change vs cycle 0 and 0.655 ± 0.0298 fold-change vs cycle 0, respectively.

GATGAC: the binding signal in the experiment with SALL4 ZFC4 WT (HT-SELEX) was 0.865 ± 0.0236 fold-change vs cycle 0; in experiment [1], 0.962 ± 0.0544 fold-change vs cycle 0; in experiment [2] it was 1.01 ± 0.0406 fold-change vs cycle 0.

As to CATACA, the binding signal with SALL4 ZFC4 WT (HT-SELEX) was determined as 1.36 ± 0.0385 fold-change vs cycle 0; in experiment [1] it was 1.37 ± 0.0315 fold-change vs cycle 0; in experiment [2], 1.32 ± 0.0664 fold-change vs cycle 0.

Turning to ATGTTC, the binding signal came out at 1.28 ± 0.0355 fold-change vs cycle 0 with SALL4 ZFC4 WT (HT-SELEX), 1.37 ± 0.0462 fold-change vs cycle 0 in experiment [1] and 1.36 ± 0.0792 fold-change vs cycle 0 in experiment [2].

As to ATGATC, the figures for the binding signal (with SALL4 ZFC4 WT (HT-SELEX); in experiment [1]; in experiment [2]) were 1.37 ± 0.0972 fold-change vs cycle 0, 1.46 ± 0.0896 fold-change vs cycle 0 and 1.48 ± 0.0835 fold-change vs cycle 0, respectively.

Regarding ATGTGC, the binding signal with SALL4 ZFC4 WT (HT-SELEX) was determined as 0.53 ± 0.0281 fold-change vs cycle 0; in experiment [1], 0.588 ± 0.00704 fold-change vs cycle 0; in experiment [2] it was 0.719 ± 0.0265 fold-change vs cycle 0.

Turning to AGGAAA, the results for the binding signal (with SALL4 ZFC4 WT (HT-SELEX); in experiment [1]; in experiment [2]) were 1.31 ± 0.0867 fold-change vs cycle 0, 1.43 ± 0.085 fold-change vs cycle 0 and 1.35 ± 0.118 fold-change vs cycle 0, respectively.

For the sequence AAGTGG, the binding signal came to 0.762 ± 0.0311 fold-change vs cycle 0 with SALL4 ZFC4 WT (HT-SELEX), 0.891 ± 0.0548 fold-change vs cycle 0 in experiment [1] and 0.909 ± 0.0639 fold-change vs cycle 0 in experiment [2].

Take CGTATC: the binding signal stood at 0.723 ± 0.0291 fold-change vs cycle 0 with SALL4 ZFC4 WT (HT-SELEX), 0.818 ± 0.0282 fold-change vs cycle 0 in experiment [1] and 0.89 ± 0.0234 fold-change vs cycle 0 in experiment [2].

With CATATG, the binding signal came to 1.44 ± 0.156 fold-change vs cycle 0 with SALL4 ZFC4 WT (HT-SELEX), 1.37 ± 0.112 fold-change vs cycle 0 in experiment [1] and 1.32 ± 0.0777 fold-change vs cycle 0 in experiment [2].

For TAGGGA, the binding signal was found to be 0.931 ± 0.0124 fold-change vs cycle 0 with SALL4 ZFC4 WT (HT-SELEX), 0.998 ± 0.0215 fold-change vs cycle 0 in experiment [1] and 1.02 ± 0.0328 fold-change vs cycle 0 in experiment [2].

As for AATCTC, the binding signal was 1.38 ± 0.0549 fold-change vs cycle 0 in the experiment with SALL4 ZFC4 WT (HT-SELEX), 1.5 ± 0.0336 fold-change vs cycle 0 in experiment [1] and 1.43 ± 0.0651 fold-change vs cycle 0 in experiment [2].

In the case of ACAGGG, the binding signal with SALL4 ZFC4 WT (HT-SELEX) was 0.493 ± 0.038 fold-change vs cycle 0; in experiment [1] it was 0.569 ± 0.0399 fold-change vs cycle 0; in experiment [2] it was 0.639 ± 0.0358 fold-change vs cycle 0.

Turning to GTCTTA, the binding signal was 1.27 ± 0.0474 fold-change vs cycle 0 with SALL4 ZFC4 WT (HT-SELEX), 1.39 ± 0.0618 fold-change vs cycle 0 in experiment [1] and 1.35 ± 0.0901 fold-change vs cycle 0 in experiment [2].

AGGTCA: the binding signal with SALL4 ZFC4 WT (HT-SELEX) worked out at 0.772 ± 0.0359 fold-change vs cycle 0; in experiment [1], 0.893 ± 0.023 fold-change vs cycle 0; in experiment [2], 0.972 ± 0.0353 fold-change vs cycle 0.

Turning to CCTTTA, the binding signal with SALL4 ZFC4 WT (HT-SELEX) turned out to be 1.31 ± 0.0506 fold-change vs cycle 0; in experiment [1], 1.47 ± 0.0755 fold-change vs cycle 0; in experiment [2] it was 1.33 ± 0.0771 fold-change vs cycle 0.

With AGCTTA, the binding signal amounted to 1.21 ± 0.0616 fold-change vs cycle 0 with SALL4 ZFC4 WT (HT-SELEX), 1.28 ± 0.0778 fold-change vs cycle 0 in experiment [1] and 1.27 ± 0.0883 fold-change vs cycle 0 in experiment [2].

On to ATCGCA, for which the binding signal was found to be 0.515 ± 0.00556 fold-change vs cycle 0 in the experiment with SALL4 ZFC4 WT (HT-SELEX), 0.522 ± 0.0161 fold-change vs cycle 0 in experiment [1] and 0.667 ± 0.0619 fold-change vs cycle 0 in experiment [2].

For GCTTCC, the binding signal in the experiment with SALL4 ZFC4 WT (HT-SELEX) was determined as 0.35 ± 0.00821 fold-change vs cycle 0; in experiment [1], 0.454 ± 0.0368 fold-change vs cycle 0; in experiment [2] it was 0.567 ± 0.0502 fold-change vs cycle 0.

With TTCAAA, the values for the binding signal (with SALL4 ZFC4 WT (HT-SELEX); in experiment [1]; in experiment [2]) were 1.81 ± 0.113 fold-change vs cycle 0, 1.83 ± 0.0928 fold-change vs cycle 0 and 1.66 ± 0.161 fold-change vs cycle 0, respectively.

On to CTATCA, for which the binding signal in the experiment with SALL4 ZFC4 WT (HT-SELEX) amounted to 1.36 ± 0.0524 fold-change vs cycle 0; in experiment [1], 1.47 ± 0.0491 fold-change vs cycle 0; in experiment [2], 1.41 ± 0.0867 fold-change vs cycle 0.

Regarding CAGGAC, the binding signal with SALL4 ZFC4 WT (HT-SELEX) was 0.423 ± 0.0322 fold-change vs cycle 0; in experiment [1], 0.487 ± 0.0192 fold-change vs cycle 0; in experiment [2] it was 0.578 ± 0.0205 fold-change vs cycle 0.

Regarding GAGACC, the values for the binding signal (with SALL4 ZFC4 WT (HT-SELEX); in experiment [1]; in experiment [2]) were 0.414 ± 0.0124 fold-change vs cycle 0, 0.5424 ± 0.00269 fold-change vs cycle 0 and 0.643 ± 0.0507 fold-change vs cycle 0, respectively.

CCCAAC: the figures for the binding signal (with SALL4 ZFC4 WT (HT-SELEX); in experiment [1]; in experiment [2]) were 0.395 ± 0.0223 fold-change vs cycle 0, 0.437 ± 0.0176 fold-change vs cycle 0 and 0.544 ± 0.0399 fold-change vs cycle 0, respectively.

Turning to CAACCA, the binding signal in the experiment with SALL4 ZFC4 WT (HT-SELEX) stood at 0.686 ± 0.0177 fold-change vs cycle 0; in experiment [1], 0.804 ± 0.0166 fold-change vs cycle 0; in experiment [2], 0.877 ± 0.0338 fold-change vs cycle 0.

Consider ACGTAC, for which the binding signal with SALL4 ZFC4 WT (HT-SELEX) came out at 0.714 ± 0.0363 fold-change vs cycle 0; in experiment [1], 0.825 ± 0.0331 fold-change vs cycle 0; in experiment [2], 0.862 ± 0.022 fold-change vs cycle 0.

As for GACACC, the binding signal with SALL4 ZFC4 WT (HT-SELEX) came to 0.393 ± 0.0241 fold-change vs cycle 0; in experiment [1] it was 0.461 ± 0.0351 fold-change vs cycle 0; in experiment [2] it was 0.593 ± 0.067 fold-change vs cycle 0.

For the sequence AGCTAC, the binding signal with SALL4 ZFC4 WT (HT-SELEX) amounted to 0.674 ± 0.0463 fold-change vs cycle 0; in experiment [1], 0.7802 ± 0.0018 fold-change vs cycle 0; in experiment [2], 0.874 ± 0.026 fold-change vs cycle 0.

For the sequence AACCAT, the binding signal with SALL4 ZFC4 WT (HT-SELEX) came out at 1.38 ± 0.0512 fold-change vs cycle 0; in experiment [1], 1.42 ± 0.0463 fold-change vs cycle 0; in experiment [2] it was 1.41 ± 0.0967 fold-change vs cycle 0.

For AAACTC, the binding signal amounted to 1.19 ± 0.0627 fold-change vs cycle 0 with SALL4 ZFC4 WT (HT-SELEX), 1.3 ± 0.0461 fold-change vs cycle 0 in experiment [1] and 1.28 ± 0.0858 fold-change vs cycle 0 in experiment [2].

For ACAGGA, the binding signal in the experiment with SALL4 ZFC4 WT (HT-SELEX) worked out at 0.851 ± 0.0194 fold-change vs cycle 0; in experiment [1] it was 1 ± 0.0486 fold-change vs cycle 0; in experiment [2], 1.01 ± 0.0583 fold-change vs cycle 0.

Turning to ACTAGA, the figures for the binding signal (in the experiment with SALL4 ZFC4 WT (HT-SELEX); in experiment [1]; in experiment [2]) were 1.39 ± 0.0596 fold-change vs cycle 0, 1.52 ± 0.0902 fold-change vs cycle 0 and 1.41 ± 0.142 fold-change vs cycle 0, respectively.

For AGAGTA, the values for the binding signal (in the experiment with SALL4 ZFC4 WT (HT-SELEX); in experiment [1]; in experiment [2]) were 1.47 ± 0.0798 fold-change vs cycle 0, 1.61 ± 0.0906 fold-change vs cycle 0 and 1.46 ± 0.121 fold-change vs cycle 0, respectively.

AAAGGA: the binding signal in the experiment with SALL4 ZFC4 WT (HT-SELEX) came to 1.36 ± 0.0473 fold-change vs cycle 0; in experiment [1] it was 1.57 ± 0.109 fold-change vs cycle 0; in experiment [2] it was 1.44 ± 0.105 fold-change vs cycle 0.

Take AAGTCA: the binding signal in the experiment with SALL4 ZFC4 WT (HT-SELEX) stood at 1.3 ± 0.0493 fold-change vs cycle 0; in experiment [1], 1.46 ± 0.0531 fold-change vs cycle 0; in experiment [2], 1.35 ± 0.0928 fold-change vs cycle 0.

Regarding TAATAA, the binding signal with SALL4 ZFC4 WT (HT-SELEX) is 5.02 ± 0.619 fold-change vs cycle 0; in experiment [1], 2.78 ± 0.312 fold-change vs cycle 0; in experiment [2], 2.32 ± 0.357 fold-change vs cycle 0.

Take GAAGCA: the binding signal in the experiment with SALL4 ZFC4 WT (HT-SELEX) is 0.667 ± 0.0348 fold-change vs cycle 0; in experiment [1] it was 0.784 ± 0.0247 fold-change vs cycle 0; in experiment [2], 0.88 ± 0.0121 fold-change vs cycle 0.

Consider GAGACA, for which the binding signal is 0.735 ± 0.0463 fold-change vs cycle 0 with SALL4 ZFC4 WT (HT-SELEX), 0.867 ± 0.0277 fold-change vs cycle 0 in experiment [1] and 0.933 ± 0.0384 fold-change vs cycle 0 in experiment [2].

On to AACTCA, for which the binding signal came out at 1.37 ± 0.0562 fold-change vs cycle 0 in the experiment with SALL4 ZFC4 WT (HT-SELEX), 1.48 ± 0.0196 fold-change vs cycle 0 in experiment [1] and 1.4 ± 0.113 fold-change vs cycle 0 in experiment [2].

Turning to CGAGGA, the binding signal in the experiment with SALL4 ZFC4 WT (HT-SELEX) is 0.409 ± 0.0195 fold-change vs cycle 0; in experiment [1], 0.5 ± 0.0275 fold-change vs cycle 0; in experiment [2] it was 0.587 ± 0.0701 fold-change vs cycle 0.
